Screens: PubChem, several laboratories
Sampled rows, rich in hits. Any-hit rate of the full collection: about 3.9%.
NTR1 ag: agonists of human NTR1, primary screen, imaging, U2OS cells, beta-arrestin-GFP, high content. Neurotensin receptor type 1 (Homo sapiens), P30989. NTR1-U2OS beta-arrestin-GFP spot imaging, agonist mode. activation, % at 20 µM. 330,000 tested, 0.17% active. AID 493036, 2011;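 active means activation at or above 40% of the spot to cytoplasm intensity ratio, with at least 20 cells analyzed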
Target sequence (P30989 whole entry, looked up): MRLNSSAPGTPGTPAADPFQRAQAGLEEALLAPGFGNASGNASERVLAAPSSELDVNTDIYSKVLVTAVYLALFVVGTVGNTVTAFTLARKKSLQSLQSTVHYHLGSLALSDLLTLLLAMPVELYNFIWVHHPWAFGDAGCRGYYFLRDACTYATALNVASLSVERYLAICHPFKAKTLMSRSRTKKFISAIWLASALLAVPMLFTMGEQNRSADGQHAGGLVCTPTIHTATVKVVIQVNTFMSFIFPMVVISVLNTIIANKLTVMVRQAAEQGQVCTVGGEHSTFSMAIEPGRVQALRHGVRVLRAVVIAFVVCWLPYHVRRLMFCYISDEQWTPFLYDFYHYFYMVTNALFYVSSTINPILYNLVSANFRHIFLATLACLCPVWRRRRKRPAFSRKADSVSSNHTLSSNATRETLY
UBC9 SUMO inh: inhibitors of in vitro SUMOylation cascade, primary screen, biochemical, HTRF, uHTS | SUMO-conjugating enzyme UBC9 (Homo sapiens), P63279 | HTRF SUMOylation assay, SAE1/SAE2 + UBC9 | inhibition, % at 35 µM | 290,000 tested, 0.36% active; in the data active means inhibition above about 50%, passing the limit was not always enough
H9c2 protect: cardioprotection against H2O2-induced cell death, primary screen, uHTS, H9c2 cells, ATPLite luminescence | 360,000 tested, 0.63% active | protection from H2O2 cell death, % at 20 µM | H9c2 cardiomyocytes, H2O2 injury protection, 2 h;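 active means compounds giving at least 50% protection of heart cells from peroxide-induced death in the single-dose screen, raw or plate-pattern-corrected value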
ALR H2O2 inh: inhibitors of human ALR sulfhydryl oxidase, primary screen, biochemical, H2O2 detection, HRP-luminol luminescence, single point; FAD-linked sulfhydryl oxidase ALR (Homo sapiens), P55789; purified ALR, DTT oxidation; inhibition, % (concentration not given with the values); 290,000 tested, 3.8% active; AID 485317, 2010;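 active means mean replicate inhibition above about 79%, with every replicate also reaching it, limit read from the data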
Target sequence (P55789 whole entry, looked up): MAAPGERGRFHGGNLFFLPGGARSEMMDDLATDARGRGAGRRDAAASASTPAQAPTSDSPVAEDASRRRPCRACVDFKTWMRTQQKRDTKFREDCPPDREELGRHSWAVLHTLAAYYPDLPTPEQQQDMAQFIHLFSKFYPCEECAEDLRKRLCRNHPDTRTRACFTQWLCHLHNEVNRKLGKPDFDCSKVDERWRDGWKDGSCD
Hits are given with their value; - = inactive; ? = inconclusive; . = no result given.

SMILES	NTR1 ag	UBC9 SUMO inh	H9c2 protect	ALR H2O2 inh
Cc1[nH]n(-c2ccccc2)c(=O)c1/C=N/NC(=O)c1ccc(O)cc1O	-	-	-	.
CC1C(=O)N2CCCc3cc(NS(=O)(=O)c4ccc([N+](=O)[O-])cc4)cc1c32 (stereo not given)	-	.	-	-
COc1cc(OC)cc(C(=O)NNC(=O)CCc2nc3ccccc3c(=O)[nH]2)c1	-	.	56.1	-
Cc1ccc(S(=O)(=O)N2CCOCC2)cc1NC(=O)COc1ccc(C(=O)c2ccccc2)cc1	-	.	-	-
COc1ccc(-c2nc(CSCC(=O)N3CCN(C(=O)c4ccco4)CC3)c(C)o2)cc1OC	-	-	-	99
CC(C)(C)c1ccc(SCC(N)=O)cc1	-	-	-	-
Cc1nc(-c2cccc(N)c2)cs1	-	-	-	99
Cc1c(N=C/C=C2/N(C)c3ccccc3C2(C)C)c(=O)n(-c2ccccc2)n1C	-	-	-	99.1
O=C(NNc1cccc(Cl)c1)c1cccnc1Cl	-	-	-	98.3
CC(C)CNC(=O)c1cc(=O)[nH]c2ccc(S(=O)(=O)Nc3ccc(F)cc3)cc12	-	-	-	-
COc1cc([N+](=O)[O-])cc(/C=N/NC(=O)c2ccc(NC(=O)c3ccc(C)cc3)cc2)c1O	-	-	-	.
CCCS(=O)(=O)NCc1cn2c(C)csc2n1	-	-	-	-
CSc1ccc(N/N=C(/C#N)S(=O)(=O)C(C)(C)C)cc1	-	-	-	-
O=C(NCCN1CCN(c2ccccc2)CC1)Nc1ccc(Cl)cc1	-	-	-	-
O=C(COc1ccccc1Cl)Nc1nc(-c2ccncc2)cs1	-	.	-	-
C=CCSc1nc2c(c(=O)[nH]c(=O)n2C)n1Cc1ccc(C)cc1	-	-	-	-
Cc1ccc(-n2[nH]c(C)c(/C=N/NC(=O)c3ccc(O)cc3O)c2=O)cc1	-	-	-	94
COc1ccc(C(=O)CSc2nn3c(=O)c(C(C)(C)C)nnc3s2)cc1	-	-	-	97
Cc1cc(=O)n(C)c(=O)n1CCCCCN1CCCC1	-	-	-	99.5
O=C(NCC(c1cccnc1)N1CCN(c2ccc(F)cc2)CC1)c1ccco1 (stereo not given)	-	-	-	92.4
Cc1nc2ncnn2c(N2CCCC(C(=O)Nc3ccc4c(c3)CCC4)C2)c1C (stereo not given)	-	-	-	92
CCOC(=O)C1CCCN(C(=O)c2ccc(NS(=O)(=O)c3ccc4[nH]c(=O)[nH]c4c3)cc2)C1 (stereo not given)	-	.	-	.
CC(C)(C)OC(=O)NCC12C=CC(O1)C1C(=O)N(Cc3ccccc3)C(=O)C12 (stereo not given)	-	-	80.4	-
CSCCCNC(=S)Nc1ccc(N2CCOCC2)cc1N1CCOCC1	-	-	-	95.6
O=C(Oc1ccccc1-c1csnn1)c1cccs1	-	-	-	99
SMILES	NTR1 ag	UBC9 SUMO inh	H9c2 protect	ALR H2O2 inh
CCCCn1c(SCC(=O)Nc2ccc(OC)cc2)nc2ccc(N3CCOCC3)cc2c1=O	-	-	-	99
O=C(O)c1cccc(S(=O)(=O)Nc2ccc(N3CCCCC3)cc2)c1	-	.	-	98.7
Cc1cc(O)c(Sc2ncn[nH]2)cc1NS(=O)(=O)c1ccc(Cl)cc1	-	.	-	92.7
S=c1[nH]nc(-c2cnccn2)n1-c1ccccc1	-	-	-	-
CCOC(=O)N1CCN(C(=O)C2CCN(Cc3ccc(O)c(OCC)c3)CC2)CC1	-	-	-	-
COC(=O)c1ccc2nc(-c3cccc(N)c3)cn2c1	-	-	-	99
O=C(O)c1ccc(O)c(O)c1	-	-	-	98.0
CC1CC=C(O)C12OCC(C)(C)CO2 (stereo not given)	.	.	-	.
COc1ccc(-c2ccc(NS(=O)(=O)c3cc([N+](=O)[O-])ccc3C)cc2)nn1	-	-	-	-
C=CCC[C@H](Cc1ccc(F)cc1)C(=O)OC[C@@H](Cc1c[nH]c2ccccc12)NC(=O)[C@@H](CC=C)CC(=O)NCCO	-	.	67.8	-
Oc1ccc(/C=N/Nc2cc(N3CCOCC3)nc(N3CCOCC3)n2)cc1O	-	-	53	99
Cc1ccc(S(=O)(=O)/N=C(\Sc2ccccc2)c2ccccc2)cc1	-	-	-	98
O=C(OCc1ccccn1)C1CCN(C(=O)c2ccc(Cl)cc2)CC1	-	.	-	-
Cn1c(C2CCCCC2)nc2cc(N)ccc21	-	-	-	89
CCOC(=O)c1csc(NC(=O)CSc2nnnn2-c2ccc3c(c2)OCCO3)n1	-	-	-	-
CC(C)c1ccc(NC2CCCN(C(=O)CSc3nncn3C)C2)cc1 (stereo not given)	-	-	-	91
COc1ccccc1NC(=O)CSc1nc2c(sc3ccccc32)c(=O)n1CCN(C)C	-	-	-	99.1
CCc1ccc(OCC(=O)c2c(O)c3ccccc3oc2=O)cc1	-	-	-	-
COc1cc(CNc2ccc(O)cc2)cc(Br)c1OCc1ccccc1F	-	90.8	-	.
COC(=O)c1sc(-c2ccccc2)cc1NC(=O)C1CC1	-	-	-	-
NC(=S)NNC(=O)COc1ccccc1O	-	-	-	89
Cc1cc2nc(-c3cccnc3SCC(=O)NCc3ccco3)[nH]c2cc1C	-	.	-	98.6
CCN(CC)S(=O)(=O)c1cc(C(=O)Oc2cccc(-c3cnc4ccccc4n3)c2)ccc1OC	-	-	-	.
C=CCNC(=O)c1c(N)n(-c2cccc(S(N)(=O)=O)c2)c2nc3ccccc3nc12	-	-	-	-
O=C(N/N=C/c1ccc(O)cc1O)NC12CC3CC(CC(C3)C1)C2	-	-	51.8	-
SMILES	NTR1 ag	UBC9 SUMO inh	H9c2 protect	ALR H2O2 inh
CSc1ccccc1C(=O)C1CCCN(C(=O)NC(C)C)C1 (stereo not given)	-	-	-	-
CNCCCC12CCC(c3ccccc31)c1ccccc12	-	-	-	-
COc1cc(/C=N/Nc2nn3cnnc3c3ccccc23)ccc1O	-	-	-	-
O=C(Cc1ccccc1F)Nc1cc(Cl)ccc1N1CCCC1	-	-	-	.
CCOC(=O)N1CCN(C(=O)CSCC(=O)Nc2nc(-c3ccc(OC)cc3)cs2)CC1	-	-	-	99
NC(=S)NNc1cccc2cccnc12	-	92.4	-	-
CCN(CC)CCCN(C(=O)c1ccc(Br)cc1)c1nc(-c2ccc(OC)cc2)cs1	-	-	-	-
CC(/C=N/n1c(-c2ccccc2)n[nH]c1=S)=C\c1ccco1	-	-	-	?
O=C1c2ccccc2C(=O)N1CCCCSc1nc2ccccc2c(=O)n1CCCN1CCOCC1	-	-	59	-
COCc1nnc(NC(=O)c2ccc(S(=O)(=O)N3CCCc4ccccc43)cc2)o1	-	-	-	85.6
COC(=O)c1ccccc1NC(=O)Cn1c(-c2nonc2N)nc2ccccc21	-	-	-	-
C=CCn1c(N)c(C(=O)OC(C)CC)c2nc3ccccc3nc21 (stereo not given)	.	-	-	.
CCOc1ccc(OCCC(=O)N(CCC2=CCCCC2)c2c(N)n(Cc3ccccc3)c(=O)[nH]c2=O)cc1	-	.	-	-
Cc1nc2c3ccccc3nc(NNC(=O)CCC(=O)NCCN3CCN(c4ccccc4)CC3)n2n1	-	-	-	98.4
O=C(CCc1nc2ccccc2c(=O)[nH]1)NCc1cccc(Cl)c1	-	-	-	.
COCCN(C(=O)CSc1n[nH]c(-c2ccccc2)n1)c1c(N)n(CC(C)C)c(=O)[nH]c1=O	-	.	-	.
